This is an account of results in PubChem BioAssay (NCI).

A short description of assay [1]: NCI Yeast Anticancer Drug Screen. Data for the rad50 strain (AID 155).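 Note: 0% = growth of vehicle-only cultures of the same strain.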 The following applies: S. cerevisiae rad50 strain growth inhibition, stronger effect = higher value. The procedure, abridged: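 Relative growth inhibition (compound vs vehicle) was measured in yeast with a defined repair-gene alteration.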
A short description of assay [2]: NCI Yeast Anticancer Drug Screen. Data for the mec2-1 strain (AID 157). The following applies: S. cerevisiae mec2-1 strain, stronger effect = higher value. The method in brief: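 Cells of the genetically defined mec2-1 yeast strain are incubated with test compound. Inhibition of growth is calculated against vehicle-treated controls.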
Assay [3] is described as follows: NCI Yeast Anticancer Drug Screen. Data for the sgs1 mgt1 strain (AID 161).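 Note: 0% = growth of cultures given vehicle only.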 To be noted: S. cerevisiae sgs1 mgt1 strain, stronger effect = higher value. The procedure, abridged: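 Read-out: growth inhibition vs vehicle controls. Cells: mutant yeast strain deficient in DNA damage repair.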
Assay [4] in a line: NCI Yeast Anticancer Drug Screen. Data for the cln2 rad14 strain (AID 165).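 Note: 0% = growth equal to vehicle treated cultures.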 To be noted: S. cerevisiae cln2 rad14 strain, stronger effect = higher value. The procedure, abridged: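 The screen exposed genetically defined yeast (cln2 rad14) to test compounds and scored growth inhibition relative to vehicle-treated controls.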
Assay [5] in a line: NCI Yeast Anticancer Drug Screen. Data for the bub3 strain (AID 167). To be noted: S. cerevisiae bub3 mutant strain, stronger effect = higher value. The procedure, abridged:
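Screening used yeast with an engineered genetic alteration affecting cell cycle control. Compound-exposed cultures were compared with vehicle cultures, and reduced growth was taken as inhibition.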

Assay [6] can be described thus: NCI Yeast Anticancer Drug Screen. Data for the mlh1 rad18 strain (AID 175). The following applies: S. cerevisiae mlh1 rad18 strain growth inhibition, stronger effect = higher value. The method in brief:
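Compound-treated yeast growth, normalised to vehicle controls. Strain bears defined DNA repair mutations.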

Where [7] appears, read: at 5.0 µM (retest, dose inferred, filed as 0.5).
Where [8] appears, read: at 50.0 µM (retest, dose inferred, filed as 5.0).

This is part of a sample that, as a whole, favours compounds with a hit. Of some 79,000 tested, about 15% had one in any assay. A number with no mark means an inactive call. Calls of active or inactive are those of the source. Cut-off read from the data, not from the text of the source: active = growth inhibition above about 70%; inactive = the rest.

For `CC(C)OC(=O)c1cc([N+](=O)[O-])cc([N+](=O)[O-])c1Sc1ncnc2nc[nH]c12`, the growth inhibition is 49% in assay [1] (setting [7]); 54% in assay [1] (setting [8]); 14.2% in assay [1] (at 50.0 µM); 11% in assay [2] (setting [7]); 49% in assay [2] (setting [8]); 15.5% in assay [2] (at 50.0 µM). The growth inhibition is 44% in assay [3] (setting [7]); 83% (active) in assay [3] (setting [8]); 20.9% in assay [3] (at 50.0 µM); 44% in assay [4] (setting [7]); 57% in assay [4] (setting [8]); 65.8% in assay [4] (at 50.0 µM). Further, the growth inhibition in assay [5] (setting [7]) was 45%; in assay [5] (setting [8]), 79% (active); in assay [5] (at 50.0 µM) it was 24.7%; in assay [6] (setting [7]) it was 35%; in assay [6] (setting [8]) it was 42%; in assay [6] (at 50.0 µM), 66.8%.
Turning to `CCN(CC)CCNCc1ccccc1`, the growth inhibition is -157% in assay [1] (setting [7]); -178% in assay [1] (setting [8]); -7.3% in assay [1] (at 50.0 µM); -49% in assay [2] (setting [7]); -57% in assay [2] (setting [8]); -1.15% in assay [2] (at 50.0 µM). Further, the growth inhibition in assay [3] (setting [7]) is -64%; in assay [3] (setting [8]), -67%; in assay [3] (at 50.0 µM) it was 10.9%; in assay [4] (setting [7]), -62%; in assay [4] (setting [8]), -66%; in assay [4] (at 50.0 µM) it was 38.7%. For the same compound, the growth inhibition was -70% in assay [5] (setting [7]); -86% in assay [5] (setting [8]); 5.45% in assay [5] (at 50.0 µM); -139% in assay [6] (setting [7]); -119% in assay [6] (setting [8]); 1.8% in assay [6] (at 50.0 µM).
`Cc1cc(Cl)c2c(c1)C(=N/O)/C(=C\c1ccco1)O2`: the growth inhibition in assay [1] (setting [7]) is 100% (active); in assay [1] (setting [8]), 99% (active); in assay [1] (at 50.0 µM), 88% (active); in assay [2] (setting [7]) it was 100% (active); in assay [2] (setting [8]), 99% (active); in assay [2] (at 50.0 µM), 90.3% (active). Also, the growth inhibition in assay [3] (setting [7]) was 96% (active); in assay [3] (setting [8]), 99% (active); in assay [3] (at 50.0 µM), 83.5% (active); in assay [4] (setting [7]) it was 77% (active); in assay [4] (setting [8]) it was 99% (active); in assay [4] (at 50.0 µM) it was 88% (active). For the same compound, the growth inhibition in assay [5] (setting [7]) is 100% (active); in assay [5] (setting [8]), 99% (active); in assay [5] (at 50.0 µM), 89% (active); in assay [6] (setting [7]), 99% (active); in assay [6] (setting [8]), 99% (active); in assay [6] (at 50.0 µM) it was 85.2% (active).
With `CC1=C(C(=O)Nc2ccccc2)C(c2cccc([N+](=O)[O-])c2)C(C(=O)Nc2ccccc2)=C(C)N1`, the growth inhibition was 4% in assay [1] (setting [7]); 30% in assay [1] (setting [8]); -7.95% in assay [1] (at 50.0 µM); 1% in assay [2] (setting [7]); 63% in assay [2] (setting [8]); 26.1% in assay [2] (at 50.0 µM). Besides, the growth inhibition was 4% in assay [3] (setting [7]); 30% in assay [3] (setting [8]); 19.1% in assay [3] (at 50.0 µM); -2% in assay [4] (setting [7]); 24% in assay [4] (setting [8]); 4.75% in assay [4] (at 50.0 µM). In addition, the growth inhibition in assay [5] (setting [7]) was 6%; in assay [5] (setting [8]), 75% (active); in assay [5] (at 50.0 µM), 35.4%; in assay [6] (setting [7]) it was -7%; in assay [6] (setting [8]), 24%; in assay [6] (at 50.0 µM), 18.9%.
In the case of `O=C(O)/C=C/c1ccc([N+](=O)[O-])o1`, the growth inhibition in assay [1] (setting [7]) is 12%; in assay [1] (setting [8]), 50%; in assay [1] (at 50.0 µM) it was 87.4% (active); in assay [2] (setting [7]), 5%; in assay [2] (setting [8]) it was 38%; in assay [2] (at 50.0 µM), 80% (active). Further, the growth inhibition in assay [3] (setting [7]) is 9%; in assay [3] (setting [8]) it was 67%; in assay [3] (at 50.0 µM), 90% (active); in assay [4] (setting [7]), -3%; in assay [4] (setting [8]), 38%; in assay [4] (at 50.0 µM), 62.4%. For the same compound, the growth inhibition in assay [5] (setting [7]) is 4%; in assay [5] (setting [8]), 42%; in assay [5] (at 50.0 µM), 76% (active); in assay [6] (setting [7]), 11%; in assay [6] (setting [8]), 81% (active); in assay [6] (at 50.0 µM), 93.2% (active).
Turning to `COc1cc2oc(-c3ccc(O)cc3O)c(CC=C(C)C)c(=O)c2c(O)c1/C=C/C(C)C`, the growth inhibition in assay [1] (setting [7]) was 17%; in assay [1] (setting [8]), 97% (active); in assay [1] (at 50.0 µM), 89.5% (active); in assay [2] (setting [7]) it was 8%; in assay [2] (setting [8]), 98% (active); in assay [2] (at 50.0 µM) it was 90.7% (active). Also, the growth inhibition in assay [3] (setting [7]) was 10%; in assay [3] (setting [8]), 97% (active); in assay [3] (at 50.0 µM), 91% (active); in assay [4] (setting [7]), 24%; in assay [4] (setting [8]), 98% (active); in assay [4] (at 50.0 µM) it was 88.8% (active). In addition, the growth inhibition in assay [5] (setting [7]) is 11%; in assay [5] (setting [8]), 97% (active); in assay [5] (at 50.0 µM), 88.8% (active); in assay [6] (setting [7]), 9%; in assay [6] (setting [8]) it was 97% (active); in assay [6] (at 50.0 µM), 90.3% (active).
As to `Cc1cccc(C)c1N1C(=O)C(=O)C(c2nc3ccccc3s2)/C(=N/NC(=O)c2ccccc2O)C1=O` (configuration not stated), the growth inhibition was 26% in assay [1] (setting [7]); 26% in assay [1] (setting [8]); 71.9% (active) in assay [1] (at 50.0 µM); 16% in assay [2] (setting [7]); 16% in assay [2] (setting [8]); 56.2% in assay [2] (at 50.0 µM). Moreover, the growth inhibition is 26% in assay [3] (setting [7]); 26% in assay [3] (setting [8]); 48.9% in assay [3] (at 50.0 µM); 21% in assay [4] (setting [7]); 21% in assay [4] (setting [8]); 69.5% in assay [4] (at 50.0 µM). Further, the growth inhibition is 19% in assay [5] (setting [7]); 19% in assay [5] (setting [8]); 66% in assay [5] (at 50.0 µM); 34% in assay [6] (setting [7]); 34% in assay [6] (setting [8]); 48.5% in assay [6] (at 50.0 µM).
With `Cn1c(-c2ccc(/C=N/NC(N)=NCCCCCCN=C(N)N/N=C/c3ccc(-c4c[n+]5ccccc5n4C)cc3)cc2)c[n+]2ccccc12`, the growth inhibition in assay [1] (setting [7]) was 97% (active); in assay [1] (setting [8]), 98% (active); in assay [1] (at 50.0 µM), 98.2% (active); in assay [2] (setting [7]), 97% (active); in assay [2] (setting [8]) it was 98% (active); in assay [2] (at 50.0 µM) it was 96.8% (active). The growth inhibition in assay [3] (setting [7]) is 97% (active); in assay [3] (setting [8]), 98% (active); in assay [3] (at 50.0 µM), 97.2% (active); in assay [4] (setting [7]) it was 95% (active); in assay [4] (setting [8]) it was 98% (active); in assay [4] (at 50.0 µM), 89.3% (active). Also, the growth inhibition is 97% (active) in assay [5] (setting [7]); 99% (active) in assay [5] (setting [8]); 97.3% (active) in assay [5] (at 50.0 µM); 97% (active) in assay [6] (setting [7]); 98% (active) in assay [6] (setting [8]); 97.7% (active) in assay [6] (at 50.0 µM).
As to `c1ccc2c(c1)C[n+]1ccc3ccccc3c1-c1c3ccccc3cc[n+]1C2`, the growth inhibition in assay [1] (setting [7]) is 8%; in assay [1] (setting [8]) it was 28%; in assay [1] (at 50.0 µM) it was 64.2%; in assay [2] (setting [7]), 6%; in assay [2] (setting [8]), 20%; in assay [2] (at 50.0 µM), 13.4%. Further, the growth inhibition is 11% in assay [3] (setting [7]); 40% in assay [3] (setting [8]); 69.8% in assay [3] (at 50.0 µM); 1% in assay [4] (setting [7]); 18% in assay [4] (setting [8]); 53% in assay [4] (at 50.0 µM). In addition, the growth inhibition is -2% in assay [5] (setting [7]); 4% in assay [5] (setting [8]); 7.85% in assay [5] (at 50.0 µM); 7% in assay [6] (setting [7]); 21% in assay [6] (setting [8]); 65.8% in assay [6] (at 50.0 µM).
